Assay outcomes (PubChem BioAssay)
Hits are enriched below; roughly 5.7% of the tested compounds scored in any of these assays.
HT1080NT lethal – kills 2HG-producing HT-1080-NT fibrosarcoma cells; 360,000 tested, 1.6% active; HT-1080-NT fibrosarcoma viability, CellTiter-Glo ATP luminescence, 48 h; AID 686970; Potency, µM (highest dose often 46.1 µM), inactives show at the top dose activity, negative = less viability, usual class: cytotoxic;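 note: NT is the 2HG producing partner of a matched IDH1 knockdown line; 0% = DMSO-treated cells and -100% = media-only wells without cells; nearly all actives have a fitted effect of over 55% in size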
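HT-1080-NT fibrosarcoma cells (2HG-overproducing), 750 cells/well in RPMI with 5% FBS, dosed after 2 h and incubated 48 h at 37C. CellTiter-Glo luminescence normalized to DMSO and no-cell wells; concentration-response curves fitted and classed.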
KB-3-1 tox – kills parental KB-3-1 adenocarcinoma cells; KB-3-1 viability, CellTiter-Glo ATP luminescence, 72 h; 400,000 tested, 1.4% active; Potency, µM (top dose mostly 46.1 µM), hits mostly cytotoxic; note: nearly all actives have a fitted effect of over 60% in size
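Luminescent ATP read-out (CellTiter-Glo) measures survival of drug-naive KB-3-1 cells after 72 h compound exposure at 37 °C. Titration series was screened from lowest to highest concentration, with DMSO vehicle plates as background controls.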
KB-V1 MDR tox – kills drug-selected multidrug resistant KB-V1 cells; AID 1347076; Potency, µM (series often up to 46.1 µM), hits mostly cytotoxic; KB-V1 MDR cells viability, CellTiter-Glo, 72 h; 400,000 tested, 3.4% active; note: nearly all actives have a fitted effect of over 60% in size
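Cells of the MDR subline KB-V1 are plated, dosed with compound at multiple concentrations, and incubated 72 h at 37 degrees C; CellTiter-Glo is then added and luminescence read after 10 min.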
HT1080 IDH1KD tx – HT-1080 IDH1 knockdown cell toxicity (counter line); HT-1080 IDH1 knockdown viability, ATP luminescence, 48 h; Potency, µM (titrated, usually from 46.1 µM), for inactives: at the top dose activity, negative = toxicity, actives largely listed as cytotoxic; 360,000 tested, 2% active; AID 686971;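 note: 0% = DMSO wells and -100% = cell-free medium wells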
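IDH1KD HT-1080 cells, 750/well, RPMI + 5% FBS; compound pinned after 2 h settling; 48 h, 37 °C; CellTiter-Glo luminescence; % activity normalised to DMSO and no-cell wells; curves fitted, classed by r2 and efficacy.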
Starred values were filed as active, the others as inactive; ! = not active in a repeat. Calls come from the whole dose curve; as a rule, active = well fitted curve in the direction sought with a large enough effect; inconclusive = small, poorly fitted or top-dose-only effect, or another doubt; inactive = no such curve, though single readings can be large; an effect the other way counts as inactive or inconclusive. Unless noted, % is set by controls: 0 for no effect and ±100 for the full control effect; potency is the fitted concentration of half-maximal effect.

How did O=C(NCc1cccnc1)c1ccc(NC(=O)c2cccc([N+](=O)[O-])c2)cc1 do in these assays?
HT1080NT lethal: inconclusive; KB-3-1 tox: inactive; KB-V1 MDR tox: inactive; HT1080 IDH1KD tx: 3.7µM*

Results for CN(C)c1cc[n+](CC(=O)c2ccc(-c3ccccc3)cc2)cc1 ?
HT1080NT lethal: 8.2µM*; KB-3-1 tox: inconclusive; KB-V1 MDR tox: inactive; HT1080 IDH1KD tx: 16µM*

What do the screens show for `OCCN1CCN(c2nc(-c3ccccc3)c3cc(Br)ccc3n2)CC1`?
HT1080NT lethal: inconclusive; KB-3-1 tox: inactive; KB-V1 MDR tox: inactive; HT1080 IDH1KD tx: 23µM*

How did Cc1ccc2c(c1)N(C(=O)CCC(=O)NCc1cccc(F)c1)CC(C)O2 (stereo unspecified) do in these assays?
KB-3-1 tox: inactive; KB-V1 MDR tox: inactive

Results for Cc1cc(C(F)F)n2nc(C(=O)Nc3ccc(F)c(Cl)c3)nc2n1 ?
KB-3-1 tox: inactive; KB-V1 MDR tox: inactive

How did CC(=O)Nc1ccc(NC(=O)c2ncoc2-c2ccco2)cc1 do in these assays?
KB-3-1 tox: inactive; KB-V1 MDR tox: inactive

How did N#CN=CN1CC=C(c2ccc(Cl)cc2)CC1 do in these assays?
HT1080NT lethal: 3%; KB-3-1 tox: 9.2µM*; KB-V1 MDR tox: 2.3µM*; HT1080 IDH1KD tx: 6%

Results for CCc1nnc(NC(=O)[C@@H]2CCCN2C(=O)c2cccs2)s1 ?
KB-3-1 tox: inactive; KB-V1 MDR tox: inconclusive

How did CC(CN1CCN(CCOCCO)CC1)CN1c2ccccc2Sc2ccc(Cl)cc21 (stereo unspecified) do in these assays?
HT1080NT lethal: 23µM*; KB-3-1 tox: inconclusive; KB-V1 MDR tox: inactive; HT1080 IDH1KD tx: inconclusive

What do the screens show for `CCOC(=O)C(=CNc1cc(C)ccc1C)C(=O)OCC`?
HT1080NT lethal: 1%; KB-3-1 tox: inactive; KB-V1 MDR tox: 13µM*; HT1080 IDH1KD tx: 14%

Results for CC(=O)Nc1ccccc1-c1nc2ccccc2n(C(C)C(=O)Nc2cccc(C)c2C)c1=O (stereo unspecified) ?
KB-3-1 tox: inactive; KB-V1 MDR tox: inactive

Results for O=C(CN1CCCN(S(=O)(=O)c2ccc(Br)cc2)CC1)Nc1cccc(C(F)(F)F)c1 ?
KB-3-1 tox: inactive; KB-V1 MDR tox: inconclusive

What do the screens show for `COc1ccc(-c2ccc3ncnc(NCc4ccc(C)o4)c3c2)cc1OC`?
KB-3-1 tox: inactive; KB-V1 MDR tox: inconclusive

Results for Cc1ccc(C)c(N2CCN(C3C(=O)Nc4ccccc4-n4nnnc43)CC2)c1 (stereo unspecified) ?
HT1080NT lethal: inconclusive; KB-3-1 tox: 15µM*; KB-V1 MDR tox: 12µM*; HT1080 IDH1KD tx: 16µM*

Results for CCn1c(=O)c([N+](=O)[O-])c(Cl)c2ccccc21 ?
HT1080NT lethal: inconclusive; KB-3-1 tox: inconclusive; KB-V1 MDR tox: inactive; HT1080 IDH1KD tx: 3.7µM*

What do the screens show for `C[N+]1(CC(=O)c2ccc(Cl)c(Cl)c2)CCOCC1`?
KB-3-1 tox: inactive; KB-V1 MDR tox: inactive

How did COc1ccc(Br)cc1C(=O)Nc1cccc(C)c1 do in these assays?
HT1080NT lethal: -3%; KB-3-1 tox: inactive; KB-V1 MDR tox: inactive; HT1080 IDH1KD tx: -6%

How did COc1ccc(OC)c(NC(=O)CN2c3cccc4cccc(c34)S2(=O)=O)c1 do in these assays?
HT1080NT lethal: -2%; KB-3-1 tox: inactive; KB-V1 MDR tox: 5.2µM*; HT1080 IDH1KD tx: -6%

How did CN1CCN(CCCN2c3ccccc3Sc3ccc(Cl)cc32)CC1 do in these assays?
HT1080NT lethal: 15µM*!; KB-3-1 tox: inconclusive; KB-V1 MDR tox: 16µM*!; HT1080 IDH1KD tx: 21µM*!

How did C#CCSc1nnnn1-c1ccc(OCC)cc1 do in these assays?
HT1080NT lethal: -6%; KB-3-1 tox: inactive; KB-V1 MDR tox: inactive; HT1080 IDH1KD tx: -14%

What do the screens show for `CCc1nc2ccccc2c(=O)n1NC(=O)c1c(O)c2ccccc2[nH]c1=O`?
HT1080NT lethal: 11%; KB-3-1 tox: inconclusive; KB-V1 MDR tox: 2.9µM*; HT1080 IDH1KD tx: 7%

What do the screens show for `COc1ccc(CNC(=O)Nc2nc(C(N)CCc3ccccc3)cs2)cc1` (stereo unspecified)?
HT1080NT lethal: 18µM*; KB-3-1 tox: inconclusive; KB-V1 MDR tox: inactive; HT1080 IDH1KD tx: inconclusive

What do the screens show for `COc1ccc(C2CC(c3ccccc3Cl)=NN2c2ccc(S(N)(=O)=O)cc2)cc1` (stereo unspecified)?
HT1080NT lethal: 18µM*; KB-3-1 tox: inactive; KB-V1 MDR tox: inactive; HT1080 IDH1KD tx: inconclusive

Results for CC1CCN(S(=O)(=O)c2ccc3c(c2)N(CC(=O)NC(C)C)C(=O)CS3)CC1 ?
KB-3-1 tox: inactive; KB-V1 MDR tox: inactive

What do the screens show for `C[n+]1ccc(C(c2c[nH]c3ccccc23)c2cc[n+](C)c3ccccc23)c2ccccc21`?
KB-3-1 tox: 1.5µM*; KB-V1 MDR tox: inactive

How did COc1cccc(C(=O)Nc2nc3ccc(S(=O)(=O)N4CCCC4)cc3s2)c1 do in these assays?
KB-3-1 tox: 13µM*; KB-V1 MDR tox: inconclusive

How did CCCOc1ccccc1C1CC(=O)NC(C)=C1C(=O)OCC(C)C (stereo unspecified) do in these assays?
HT1080NT lethal: -13%; KB-3-1 tox: inactive; KB-V1 MDR tox: inconclusive; HT1080 IDH1KD tx: inconclusive

Results for Cc1ccc(C(=O)C[n+]2ccc3ccccc3c2)cc1 ?
HT1080NT lethal: -3%; KB-3-1 tox: inactive; KB-V1 MDR tox: inactive; HT1080 IDH1KD tx: -11%

Results for CSc1ccc(CCNC(=O)CN2C(=O)COc3ccc(S(=O)(=O)N4CCCC4)cc32)cc1 ?
KB-3-1 tox: inactive; KB-V1 MDR tox: inactive

What do the screens show for `O=C(O)c1ccc(S(=O)(=O)N2CCCc3ccccc32)cc1`?
HT1080NT lethal: 13%; KB-3-1 tox: inactive; KB-V1 MDR tox: inactive; HT1080 IDH1KD tx: 4%

Results for COc1ccc(N(CC(=O)Nc2cccc(Cl)c2C)S(=O)(=O)c2c(C)nn(C)c2C)cc1 ?
KB-3-1 tox: inactive; KB-V1 MDR tox: inactive

What do the screens show for `CC(C)N=C(NS(=O)(=O)c1ccccc1)C(Cl)(Cl)Cl`?
HT1080NT lethal: 7.3µM*; KB-3-1 tox: 5.8µM*; KB-V1 MDR tox: 23µM*; HT1080 IDH1KD tx: 7.3µM*

Results for O=C1C(NS(=O)(=O)c2cccs2)=C(N2CCOCC2)C(=O)c2ccccc21 ?
HT1080NT lethal: inconclusive; KB-3-1 tox: inactive; KB-V1 MDR tox: inactive; HT1080 IDH1KD tx: inconclusive

Results for Cc1ccc([N+](=O)[O-])cc1-c1ccc(/C=C(\C#N)c2[nH]nc(N)c2C#N)o1 ?
HT1080NT lethal: inconclusive; KB-3-1 tox: inconclusive; KB-V1 MDR tox: inactive; HT1080 IDH1KD tx: 16µM*

How did O=S(=O)(Cc1cc(Cl)nc(-c2ccncc2)n1)c1ccccc1 do in these assays?
HT1080NT lethal: 23µM*; KB-3-1 tox: inactive; KB-V1 MDR tox: inactive; HT1080 IDH1KD tx: inconclusive

Results for COCCCN(C(=O)c1ccco1)c1nc(-c2cc(OC)ccc2OC)cs1 ?
HT1080NT lethal: inconclusive; KB-3-1 tox: inactive; KB-V1 MDR tox: 1.8µM*; HT1080 IDH1KD tx: 4%
